Source: PubChem BioAssay (NCATS)
Records with an inconclusive call do not appear. Active and inactive are the calls of the source. Calls follow the shape of the dose curve; as a rule, active = well fitted inhibition curve with a large enough effect; inconclusive = small, poorly fitted or top-dose-only effect; inactive = flat fitted curve, though single readings scatter.

What was measured:
Assay in all cases: qHTS profiling for inhibitors of Plasmodium falciparum proliferation (AID 504749); also: nearly all actives have a fitted effect of over 60% in size
Settings in all cases: P. falciparum in erythrocytes, SYBR Green DNA, 72 h; series mostly up to 28.7 µM
ECU = system: ECU
In short: (§1)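 In a 72 h erythrocytic culture (37 C, humidified, 5% CO2) at 2.5% hematocrit and 0.3% starting parasitemia, compounds were tested; SYBR Green I in detergent lysis buffer stained parasite DNA overnight.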

FAB9 = system: FAB9
In short: as §1

GB4 = system: GB4
In short: as §1

HB3 = system: HB3
In short: as §1

ICS = system: ICS
In short: as §1

JCK = system: JCK
In short: as §1

N140 = system: N140
In short: as §1

P93_24 = system: P93_24
In short: as §1

P94_40 = system: P94_40
In short: as §1

PAD = system: PAD
In short: as §1

PC15 = system: PC15
In short: as §1

PC26 = system: PC26
In short: as §1

PC49 = system: PC49
In short: as §1

SC27B = system: SC27B
In short: as §1

TAB109 = system: TAB109
In short: as §1

TAB113 = system: TAB113
In short: as §1

TAB165 = system: TAB165
In short: as §1

W2 = system: W2
In short: as §1

Measured: Potency

CC1=CCC2CC1C2(C)C (stereo not given)
inactive: all assays above

CC(C)(CO)[C@@H](O)C(=O)NCCC(=O)NCCSSCCNC(=O)CCNC(=O)[C@H](O)C(C)(C)CO
inactive: all assays above

COc1ccc(/C=C/C(=O)O)cc1
inactive: all assays above

O=C(O)[C@H]1CN(C/C=C/P(=O)(O)O)CCN1
inactive: all assays above

CC(C)[C@H](N)C(=O)OCC(CO)OCn1cnc2c(=O)[nH]c(N)nc21 (stereo not given in full)
inactive: all assays above

O=S(=O)(O)CCCS(=O)(=O)O
inactive: all assays above

NCCO/C=C/[C@H](N)C(=O)O
inactive: all assays above

O=C(O)CCCC/C=C(\c1ccccc1)c1cccnc1
inactive: all assays above

CC(C)c1nc(N(C)S(C)(=O)=O)nc(-c2ccc(F)cc2)c1/C=C/C(O)CC(O)CC(=O)O (stereo not given)
inactive: all assays above

CN1C(=O)OC(C)(C)C1=O
inactive: all assays above

CCCCCCOC(=O)c1cccnc1
inactive: all assays above

O=C(O)COc1ccccc1/C=N/NC(=O)c1ccncc1
inactive: all assays above

OCCCNc1ccccc1
inactive: all assays above

FC(F)(F)C(F)(F)C(F)(F)C(F)(F)C(F)(F)F
inactive: all assays above

CC(=O)N[C@@H]1C(O[C@H]2O[C@H](C(=O)O)C(O)[C@H](O)[C@H]2O)[C@H](O)[C@@H](CO)O[C@H]1O[C@@H]1C(C(=O)O)O[C@@H](O[C@H]2[C@H](O)[C@@H](CO)OC(O)[C@@H]2NC(C)=O)[C@H](O)[C@H]1O (stereo not given in full)
inactive: all assays above
